Results from PubChem BioAssay AID588726 (The Scripps Research Institute Molecular Screening Center, 2011).
Hit rate of the full screen: of about 360,000 compounds, about 8,200 (2.3%) were called active. Only a selection was taken, and actives are over-represented in it overall. A number with no mark means an inactive call. No stated cut-off is given here; in the data, active means inhibition above about 27%; inactive means the rest.

Each compound was assayed against Fructose-bisphosphate aldolase (Mycobacterium tuberculosis (strain ATCC 25618 / H37Rv)) (UniProt P9WQA3) (assay: M. tuberculosis aldolase activity blockers – biochemical, fluorescence, strain H37Rv, primary screen (AID 588726;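 further: 0% = vehicle and 100% = reference inhibitor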)). Settings: purified M. tuberculosis FBA, fluorescence read-out, at 1 µM, stronger effect = higher value.
Fructose-bisphosphate aldolase (Mycobacterium tuberculosis (strain ATCC 25618 / H37Rv)), sequence (P9WQA3 whole entry, looked up): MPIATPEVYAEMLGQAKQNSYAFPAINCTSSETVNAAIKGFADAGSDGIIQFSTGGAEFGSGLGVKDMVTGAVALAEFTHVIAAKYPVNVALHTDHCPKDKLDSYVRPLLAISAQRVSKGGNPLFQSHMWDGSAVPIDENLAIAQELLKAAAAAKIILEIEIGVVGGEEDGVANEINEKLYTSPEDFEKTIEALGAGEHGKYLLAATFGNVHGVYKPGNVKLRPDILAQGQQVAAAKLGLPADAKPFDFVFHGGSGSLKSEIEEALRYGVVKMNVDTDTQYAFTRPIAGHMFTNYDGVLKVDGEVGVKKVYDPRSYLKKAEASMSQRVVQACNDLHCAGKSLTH

Row | Compound | inhibition
1 | CC(=O)C1=C(O)C(=O)N(c2ccc(S(N)(=O)=O)cc2)C1c1ccccc1F (stereo not drawn) | 12.8%
2 | CC(=O)NC(Cc1ccc(F)c(F)c1)C(=O)NC1CCN(C(=O)c2ccc(C)cc2)CC1 (stereo not drawn) | -2.53%
3 | Cc1ccnc(NS(=O)(=O)c2ccc(NC(=O)c3oc4ccc(F)cc4c3C)cc2)n1 | 1.55%
4 | CCOc1cc(C2C(C(=O)OC)=CN(C3CCCC3)C=C2C(=O)OC)cc(Br)c1O | 9.72%
5 | COc1ccccc1CNC(=O)C1CCN(c2nc3ccccc3o2)CC1 | 0.23%
6 | Cc1cc(-c2cccs2)nc(-n2cccc2)n1 | 2.52%
7 | CC1(C(=O)NCc2ccco2)Cc2c(-c3ccc4c(c3)OCO4)ccnc2O1 (stereo not drawn) | 46.9% (active)
8 | CCCc1cc(=O)oc2c(C)c(OCC(=O)NCc3ccccn3)ccc12 | 0.52%
9 | COc1ccc2oc(N)nc2c1 | 0.46%
10 | CCOc1ccc(C(=O)CCC(=O)NC2=NCCS2)cc1 | -2.69%
11 | COc1cccc(NC(=O)CSc2nnc(C3CCCCC3)n2N)c1 | -1.25%
12 | CC(C)NC(=O)Nc1cccc2c1O[C@H](CN(C)S(=O)(=O)c1cccs1)[C@@H](C)CN([C@H](C)CO)C2=O | 4.46%
13 | CNC(=O)c1ccc(CN(C)C(=O)c2cc(C3CC3)nc3c2cnn3C(C)C)cc1 | -0.03%
14 | CCc1nc2c(OCC(N)=O)cccn2c1N(C)C(=O)c1ccc(OC)cc1 | -2.06%
15 | COc1cccc(NC(=O)[C@H](Cc2c[nH]c3ccccc23)NC(=O)[C@@H]2Cc3ccccc3CN2)c1 | 10.6%
16 | CN(C(=O)c1ccccn1)c1nnc(-c2ccccn2)s1 | 31.6% (active)
17 | CCCc1nc2oc3c(OCC)ncnc3c2c2c1COC(C)(C)C2 | -1.08%
18 | COC(=O)c1noc(C)c1-c1ccnn1C(=O)c1ccc(Cl)cc1 | 29.4% (active)
19 | Cc1ccc(-c2nc(C#N)c(NCCCn3ccnc3)o2)cc1 | 71.6% (active)
20 | Cc1ccc(NC(=O)CN(C)C(=O)COC(=O)C(C)(C)Oc2ccc(Cl)cc2)cc1 | 2.5%
21 | CCSC1(SCC)N=C(N)C2(C#N)C(c3ccccc3)NC(C)=CC12C#N (stereo not drawn) | 4.9%
22 | N#Cc1c(N2CCCCC2)nc(N)c2c(N)nc(SCC(=O)O)cc12 | 29.2% (active)
23 | Cn1nc(N)c2ncc(C(Cl)(Cl)Cl)nc21 | -3.83%
24 | CN(C)c1ccc(C2Nc3ccccc3C(=O)N2NS(=O)(=O)c2ccccc2)cc1 (stereo not drawn) | -0.05%

Row | Compound | inhibition
25 | C#Cc1ccc(NC(=O)C2(C)CCN2C(=O)Cc2ccc(-c3ccccc3)cc2)cc1 (stereo not drawn) | -1.12%
26 | CCCS(=O)(=O)Nc1c(C(=O)O)[nH]c2ccccc12 | 38.6% (active)
27 | Cc1cc(OCC(=O)Nc2nccs2)c2c(C)c(C)c(=O)oc2c1 | 5.31%
28 | CCCc1cc(=O)oc2c(C)c(OCC(=O)Nc3ccccn3)ccc12 | 14.2%
29 | COC(=O)CN1C(=O)[C@H]2[C@@H](/C=C/c3ccccc3)N3C(=O)CN(CC4CC4)C(=O)[C@@]3(Cc3ccccc3)[C@H]2C1=O | 5.08%
30 | COc1ccc(-c2cc3ccc(OCc4nn[nH]n4)cc3oc2=O)cc1 | 734% [above what the read-out allows, likely interference] (active)
31 | Cc1ccc(NC(=O)C(CC(=O)O)C2CCCO2)c(C)c1 (stereo not drawn) | 2.55%
32 | COc1cc2c(cc1OC)C(C)N(S(=O)(=O)c1cnc(Cl)c(Cl)c1)CC2 (stereo not drawn) | -4.46%
33 | COc1ccccc1-c1oc2ccccc2c1C#CCCCCO | 30.8% (active)
34 | CC1=C(C(=O)OC2CCCCC2)C(c2cccnc2)n2ncnc2N1 (stereo not drawn) | 1.05%
35 | CCc1ccc(OCC(=O)OC(C)C(=O)NC2CC2)cc1 (stereo not drawn) | -0.68%
36 | O=C(O[C@H]1[C@H](Cc2ccccc2)NS(=O)(=O)[C@H]2C[C@@H]3C=C[C@]12O3)c1ccc([N+](=O)[O-])cc1 | 1.68%
37 | COC(=O)COc1cc(C)cc2oc(=O)c3c(c12)CCCC3 | 28.4% (active)
38 | OCC[C@H]1C[C@@H](O)[C@H](O)[C@]2(OCCCc3ccccc32)O1 | 2.25%
39 | CC(=O)Nc1ccc(Oc2ccc3c(c2)C(=O)NC3=O)cc1 | 2.21%
40 | CCc1c(C)c2ccc(OC3CCCCC3=O)cc2oc1=O (stereo not drawn) | 90.5% (active)
41 | Cc1cc(C)nc(SCc2cn3c(C)cc(C)nc3n2)n1 | 78.2% (active)
42 | COC(=O)c1ccc2nc(-c3cccc(Br)c3)c(Cc3ccc(OC)cc3C)n2c1 | 2.37%
43 | Cc1c(CCC(=O)O)c(=O)oc2cc(OCc3ccc(Br)cc3)ccc12 | 46.6% (active)
44 | CC(CO)NCC12CC3CC(CC(C3)C1)C2 (stereo not drawn) | -1.08%
45 | CCc1ccc(-c2cc(C(=O)NN3CCN(C)CC3)c3ccccc3n2)cc1 | 0.75%
46 | CCCc1nc2oc3c(=O)[nH]cnc3c2c2c1COC(C)(C)C2 | 40.7% (active)
47 | CCN(CC(=O)Nc1cc(Cl)ccc1C)C(=O)CSCc1ccccc1 | 1.52%
48 | Cc1cc(C)cc(NC(=O)CCN2C(=O)c3ccccc3C2=O)c1 | 0.74%

Row | Compound | inhibition
49 | CN(C(=O)CSc1nnc(-c2c[nH]c3ccccc23)o1)C1CCS(=O)(=O)C1 (stereo not drawn) | 0.37%
50 | CC1CCN(CC(=O)Nc2nccs2)CC1 | -1.23%
51 | Cc1nc2ccccc2c(C(=O)O)c1-c1ccccn1 | -2.32%
52 | CCOc1ccccc1C1CC(c2ccc(Cl)cc2)Nc2nc(N)nn21 (stereo not drawn) | 4.25%
53 | Cn1c(=O)n(C)c(=O)n(CC(=O)N2CCCCC2)c1=O | -2.14%
54 | COc1cc(C2OC(c3cc(OC)c(OC)c(OC)c3)C(C)C2C)cc(OC)c1OC (stereo not drawn) | -1.3%
55 | COc1ccc(N)c(C)c1 | 1.98%
56 | CC(C)N(C(=O)Cn1cc(S(=O)(=O)CC(=O)N2CCOCC2)c2ccccc21)C(C)C | -1.92%
57 | CCN(C(=O)C1CCCN(c2nc(-c3ccc(OC)cc3)no2)C1)c1ccc(OC)cc1 (stereo not drawn) | -2.44%
58 | O=C(CN(C(=O)c1nsc(Cl)c1Cl)c1cccc(F)c1)NC1CCCC1 | 0.07%
59 | Cc1c(OC(C)C(=O)NCC2CCC(C(=O)O)CC2)ccc2c1oc(=O)c1ccccc12 (stereo not drawn) | 11.2%
60 | Cc1cc(NCc2ccco2)n2c(nc3ccccc32)c1C#N | 162% (active)
61 | CCCCN(C)CCC(=O)Nc1ccc(Cl)cc1 | 0.51%
62 | O=C(NCc1ccccc1)C1CNCC(C(=O)NCc2ccccc2)C1 (stereo not drawn) | -0.79%
63 | C=CCn1c(CCNC(=O)c2ccccc2F)nnc1SCC(=O)Nc1ccc(OC)cc1 | 43.4% (active)
64 | COc1ccccc1N(C)S(=O)(=O)c1ccc(C(=O)NC2CCCCCC2)cc1 | 2.13%
65 | CCCN(C(=O)CSc1nnc(N)s1)c1c(N)n(Cc2ccccc2)c(=O)[nH]c1=O | 48.3% (active)
66 | CC(C)(C)c1cc2cccnc2n1Cc1cccc(F)c1 | 3.01%
67 | Cc1cc(NC(C)C)n2c(nc3ccccc32)c1C#N | 41.7% (active)
68 | COc1cc2c(cc1O)C(SC)=NC(C)(C)C2 | 0.86%
69 | Fc1cnc(N2CCOCC2)nc1NCc1ccccc1 | 15.4%
70 | COc1cccc(-c2sc3ccc(OC)cc3c2-c2ccc(OCCN3CCCCC3)cc2)c1 | 0.81%
71 | O=C(NC1CCCCC1)c1ccc2c(=O)n(CC3CCCO3)c(=O)[nH]c2c1 (stereo not drawn) | -9.09%
72 | CN(C(=O)C1CCOC1)c1nnc(-c2cccnc2)s1 (stereo not drawn) | -7.08%

Row | Compound | inhibition
73 | OCC[C@H]1C[C@H](O)[C@@H](O)[C@]2(CCc3ccccc3O2)O1 | -1.81%
74 | CCOC(=O)c1c(S(=O)(=O)Nc2ccc(CN3CCC(C)CC3)cc2)c(C)n(C)c1C | 1.42%
75 | COc1ccc(C(CNC(=O)CSc2ccccc2)N2CCOCC2)cc1 (stereo not drawn) | 2.08%
76 | Cc1nc(C(=O)NCc2ccccc2)sc1C1(C)CC(c2cccnc2)=NO1 (stereo not drawn) | -0.93%
77 | CCCN(CCc1ccccc1)C1CCc2c(O)cccc2C1 (stereo not drawn) | 3.16%
78 | O=C(CN1C(=O)c2cccc3cccc1c23)Nc1ccccc1 | 1.33%
79 | CCOC(=O)c1oc2c(CN3CCN(C)CC3)c(O)ccc2c(=O)c1-c1ccc(Br)cc1 | -0.95%
80 | O=C(O)C1CCC(CNS(=O)(=O)c2ccc(Br)cc2)CC1 (stereo not drawn) | 0.74%
81 | CN1C(C(=O)NCC2CC2)CC2Cn3c(nc4ccccc43)C21 (stereo not drawn) | -0.07%
82 | Cc1ccsc1C1C(C#N)=C(N)OC2=C1C(=O)CC(C)(C)C2 (stereo not drawn) | 5.8%
83 | COc1ccccc1N1N=C(c2cccs2)CC1c1ccccc1 (stereo not drawn) | 39.5% (active)
84 | COc1ccc(C(=O)OCC(=O)NC(=O)CCSc2ccccc2)cc1 | -0.72%
85 | Cc1ccc(-n2cc(CN(C)Cc3nccn3C)c(-c3cccc(C)c3)n2)cc1 | -2.31%
86 | COc1ccc(CCNC(=O)C(=O)Nc2ccc3nc4n(c(=O)c3c2)CCCCC4)cc1OC | -5.38%
87 | Cc1cc(Cl)c2oc(C(=O)N(C)C(C)c3ccccn3)c(C)c2c1 (stereo not drawn) | 5.49%
88 | CSc1ncccc1C(=O)OCc1ccc(Br)cc1 | 2.13%
89 | COCCN(C(=O)CC1CCCCC1)c1c(N)n(CC(C)C)c(=O)[nH]c1=O | 2.06%
90 | Cc1ccccc1N1CC(c2nc3ccccc3[nH]2)CC1=O (stereo not drawn) | 0.05%
91 | COCCC(=O)Nc1ccc2c(c1)CN(C(=O)CCOC)CC2 | 2.39%
92 | O=C(NCCc1ccccc1)c1ccc2c(c1)N(Cc1ccccc1)CCS2 | 43.6% (active)
93 | COc1ccc(-n2cc(CN(C)Cc3n[nH]c(=O)[nH]3)c(-c3cccc(F)c3)n2)cc1 | 33.1% (active)
